# Reference: PubChem BioAssay (Tox21)
# Several values for one entry are separate records, joined by “and”; a condition that tells them apart may be missing. Identical values can stand only once. Results filed as inconclusive are left out. Where a call stands in place of a potency, no number is given. Some compounds were tested as several samples or in several runs, with calls that do not always agree. Activity calls are given as the source filed them. Calls come from the whole dose curve; as a rule, active = well fitted curve in the direction sought with a large enough effect in the repeat runs; inconclusive = weak or mixed curves; inactive = no such curve, though single readings can be large; an effect the other way counts as inactive or inconclusive.
# Legend:
# [1] = biological target: Cytochrome P450 1A2 (Homo sapiens) (UniProt P05177); assay: Cytochrome P450 Family 1 Subfamily A Member 2 (CYP1A2) small molecule antagonists: luciferase reporter qHTS assay (AID 1671199); note: series mostly up to about 120 µM
# Chain of Cytochrome P450 1A2 (Homo sapiens) (P05177 whole entry, looked up): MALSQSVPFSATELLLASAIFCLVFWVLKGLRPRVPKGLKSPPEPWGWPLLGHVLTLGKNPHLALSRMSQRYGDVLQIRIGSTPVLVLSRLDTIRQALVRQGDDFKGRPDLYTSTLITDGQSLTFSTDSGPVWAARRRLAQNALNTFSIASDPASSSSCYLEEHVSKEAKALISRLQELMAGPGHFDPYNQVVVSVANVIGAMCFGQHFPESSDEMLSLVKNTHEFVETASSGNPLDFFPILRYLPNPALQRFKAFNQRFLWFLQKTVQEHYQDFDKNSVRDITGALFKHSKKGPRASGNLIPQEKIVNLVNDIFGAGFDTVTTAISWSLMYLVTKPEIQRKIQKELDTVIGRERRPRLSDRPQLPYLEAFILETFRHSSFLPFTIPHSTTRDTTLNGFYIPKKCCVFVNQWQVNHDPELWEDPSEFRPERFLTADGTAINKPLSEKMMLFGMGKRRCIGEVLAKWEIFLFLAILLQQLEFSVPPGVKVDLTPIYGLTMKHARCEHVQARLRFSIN
# Outline: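 Compounds were incubated with CYP1A2 and a luminogenic proluciferin substrate for 10 min at room temperature before the reaction was started with NADPH regeneration solution. After 1 h, detection reagent was added and light output, proportional to CYP activity, was recorded.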
# [2] = biological target: Voltage-gated inwardly rectifying potassium channel KCNH2 (Homo sapiens) (UniProt Q12809); assay: Human Ether-a-go-go-Related Gene (hERG) channel small molecule antagonists: fluorescence cell-based qHTS assay (AID 1671200); note: potency is the fitted concentration of half-maximal effect
# Chain of Voltage-gated inwardly rectifying potassium channel KCNH2 (Homo sapiens) (Q12809 whole entry, looked up): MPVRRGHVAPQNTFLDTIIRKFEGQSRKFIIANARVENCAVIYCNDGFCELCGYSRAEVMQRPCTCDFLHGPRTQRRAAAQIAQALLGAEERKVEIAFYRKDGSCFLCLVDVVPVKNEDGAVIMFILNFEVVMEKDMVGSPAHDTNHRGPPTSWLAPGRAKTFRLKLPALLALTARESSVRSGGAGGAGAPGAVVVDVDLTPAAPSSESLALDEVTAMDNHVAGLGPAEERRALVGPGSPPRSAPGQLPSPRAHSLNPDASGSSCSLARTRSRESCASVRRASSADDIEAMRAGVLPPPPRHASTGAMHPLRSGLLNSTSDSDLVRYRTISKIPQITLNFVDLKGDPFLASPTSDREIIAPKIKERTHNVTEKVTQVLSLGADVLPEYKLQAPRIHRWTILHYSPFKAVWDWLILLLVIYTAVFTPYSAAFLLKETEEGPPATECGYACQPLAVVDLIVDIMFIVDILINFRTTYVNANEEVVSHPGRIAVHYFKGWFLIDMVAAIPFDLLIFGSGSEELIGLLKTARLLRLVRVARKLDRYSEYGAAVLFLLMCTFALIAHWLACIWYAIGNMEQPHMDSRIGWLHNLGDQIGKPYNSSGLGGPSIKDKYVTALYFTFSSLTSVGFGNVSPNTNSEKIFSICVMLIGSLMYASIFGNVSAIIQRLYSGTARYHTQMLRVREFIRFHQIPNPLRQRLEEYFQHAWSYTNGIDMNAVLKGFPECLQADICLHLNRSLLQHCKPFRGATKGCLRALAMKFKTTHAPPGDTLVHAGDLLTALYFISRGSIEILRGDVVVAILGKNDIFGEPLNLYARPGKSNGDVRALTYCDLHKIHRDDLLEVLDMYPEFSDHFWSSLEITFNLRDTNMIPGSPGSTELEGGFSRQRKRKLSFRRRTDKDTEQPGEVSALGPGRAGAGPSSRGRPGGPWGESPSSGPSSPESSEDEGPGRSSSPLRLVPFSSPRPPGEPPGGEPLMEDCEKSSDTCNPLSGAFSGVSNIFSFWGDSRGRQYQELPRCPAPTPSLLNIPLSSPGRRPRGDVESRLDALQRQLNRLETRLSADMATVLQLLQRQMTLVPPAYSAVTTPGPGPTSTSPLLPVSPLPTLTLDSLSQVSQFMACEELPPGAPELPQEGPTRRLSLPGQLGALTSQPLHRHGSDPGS
# Outline: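 First, 1000 cells per well are seeded and cultured overnight at 37 C. Next, FluxOR II dye is loaded for 1 h at room temperature, protected from light. After 10 more minutes, stimulus is added and fluorescence is read.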
# [3] = biological target: Cytochrome P450 3A4 (Homo sapiens) (UniProt P08684); assay: Cytochrome P450 Family 3 Subfamily A Member 4 (CYP3A4) small molecule antagonists: luciferase reporter qHTS assay (AID 1671201); note: potency is the fitted concentration of half-maximal effect
# Chain of Cytochrome P450 3A4 (Homo sapiens) (P08684 whole entry, looked up): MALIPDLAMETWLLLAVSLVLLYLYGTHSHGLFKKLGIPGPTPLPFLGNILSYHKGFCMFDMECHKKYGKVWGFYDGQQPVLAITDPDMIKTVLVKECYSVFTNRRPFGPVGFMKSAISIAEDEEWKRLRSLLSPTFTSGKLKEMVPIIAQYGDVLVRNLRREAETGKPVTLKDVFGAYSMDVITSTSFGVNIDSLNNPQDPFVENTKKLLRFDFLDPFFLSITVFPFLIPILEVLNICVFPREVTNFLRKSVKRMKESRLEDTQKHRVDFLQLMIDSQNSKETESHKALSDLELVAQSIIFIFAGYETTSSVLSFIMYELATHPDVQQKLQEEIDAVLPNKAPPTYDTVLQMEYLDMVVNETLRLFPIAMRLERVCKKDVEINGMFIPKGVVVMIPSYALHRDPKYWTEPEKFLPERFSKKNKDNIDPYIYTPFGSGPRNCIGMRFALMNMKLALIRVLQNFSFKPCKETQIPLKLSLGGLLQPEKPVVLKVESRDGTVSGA
# Outline: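 Enzyme and proluciferin substrate are mixed with test chemicals for 10 min, then NADPH regeneration system drives turnover for 1 h at room temperature. A detection reagent halts the reaction; luminescence after 20 min gives relative activity.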
# Note: nearly all actives have a fitted effect of over 50% in size.
Compound,Potency [1],Potency [2],Potency [3]
CC(O)CNCC(C)O (centres undefined),inactive,inactive,
CC[N+](CC)(CC(=O)Nc1c(C)cccc1C)Cc1ccccc1,inactive,24.5 µM (active) and inactive,
NC1CCCCC1N (centres undefined),,inactive,
NCCNCCNCCN,,inactive,
O=Cc1ccc(CO)o1,inactive,inactive,inactive
CS(=O)(=O)c1ccc(Cl)cc1,inactive,inactive,inactive
CCCCCCCCCCCC(=O)N(C)CC(=O)O,inactive,inactive,inactive
CCn1cc(C(=O)O)c(=O)c2cc3c(cc21)OCO3,,inactive,
N#CCC(=O)O,inactive,inactive,inactive
CC1(C)[C@@H](O[C@H]2O[C@H](C(=O)O)[C@@H](O)[C@H](O)[C@H]2O[C@@H]2O[C@H](C(=O)O)[C@@H](O)[C@H](O)[C@H]2O)CC[C@]2(C)[C@H]3C(=O)C=C4[C@@H]5C[C@@](C)(C(=O)O)CC[C@]5(C)CC[C@@]4(C)[C@]3(C)CC[C@@H]12,inactive,inactive,inactive
Clc1cccc(Cl)c1NC1=NCCN1,,inactive,
OC[C@H]1O[C@@H](Oc2ccc(O)cc2)[C@H](O)[C@@H](O)[C@@H]1O,inactive,inactive,
Nc1cccc(N)n1,inactive,inactive,inactive
NC(=O)NC(N)=O,inactive,inactive,inactive
CN1Cc2c(N)cccc2C(c2ccccc2)C1 (centres undefined),inactive,inactive,inactive
COc1ccc([C@@H]2CC(=O)c3c(O)cc(O[C@@H]4O[C@H](CO[C@@H]5O[C@@H](C)[C@H](O)[C@@H](O)[C@H]5O)[C@@H](O)[C@H](O)[C@H]4O)cc3O2)cc1OC,inactive,inactive,inactive and 21.7 µM (active)
O=C1CCCCCCCCCCC1,inactive,inactive,inactive
Cc1ccccc1Cl,inactive,inactive,inactive
Cc1nnc(NS(=O)(=O)c2ccc(N)cc2)s1,inactive,inactive,inactive
CC(=O)Nc1ccc(CC(=O)O)cc1,inactive,inactive,inactive

Compound,Potency [1],Potency [2],Potency [3]
C=C(CC(=O)O)C(=O)O,,inactive,
CC(CN1c2ccccc2Sc2ccccc21)N(C)C (centres undefined),,22.1 µM (active) and 21.9 µM (active) and 21.3 µM (active),inactive
O=C1OC(=O)c2c(Cl)c(Cl)c(Cl)c(Cl)c21,inactive,inactive,inactive
CC(C)(C)NC[C@H](O)COc1nsnc1N1CCOCC1,,inactive,
C[Si](C)(C)N[Si](C)(C)C,inactive,inactive,inactive
C=C1C[C@]23C[C@@]1(O)CC[C@H]2[C@@]12C=C[C@H](O)[C@@](C)(C(=O)O1)[C@H]2[C@@H]3C(=O)O,,inactive,
CCc1cccc(O)c1,,inactive,inactive
N[C@@H](Cc1cc(I)c(Oc2ccc(O)c(I)c2)c(I)c1)C(=O)O,,inactive,
CC/C(C)=N/O,inactive,inactive,inactive
OC1CCCCC1,inactive,inactive,inactive
CCOC(=O)c1ccc(O)cc1,,inactive,
CO[Si](CCCNCCN)(OC)OC,,inactive,
CCN(CC)CCNC(=O)c1ccc(N)cc1,,inactive,
CC(=O)c1nccs1,,inactive,
COc1ccccc1[N+](=O)[O-],,inactive,
CCCCC(CC)COC(=O)c1ccc(C(=O)OCC(CC)CCCC)cc1 (centres undefined),,inactive,inactive
OCCOCCOCCOCCOCCO,,inactive,
COCN(COC)c1nc(N(COC)COC)nc(N(COC)COC)n1,inactive,inactive,inactive
NC(=O)c1ncn([C@@H]2O[C@H](CO)[C@@H](O)[C@H]2O)n1,inactive,inactive,inactive
O=c1c(O)c(-c2ccc(O)c(O)c2)oc2cc(O)cc(O)c12,,inactive,
